The results in this text go back to PubChem BioAssay AID2314 (National Center for Advancing Translational Sciences (NCATS), 2010).

Each structure is given as a SMILES string. Hit rate of the full screen: of about 300,000 compounds, about 37,000 (12%) were called active. This excerpt belongs to a sample that is enriched for actives. Values without a mark were called inactive. Cut-off read from the data, not from the text of the source: active = max response mostly above about 13% (no sharp cut-off); inactive = mostly below about 14%.

A short description of the test: Cycloheximide Counterscreen for Small Molecule Inhibitors of Shiga Toxin. Note: read at 38.3 µM for the half of the compounds with a filed dose; 0% is about no effect. To be noted: cell reporter, cycloheximide protein synthesis inhibition counterscreen; hits give high values.
In the case of `O=C(c1ccc2c(c1)N(Cc1ccc(F)cc1)C(=O)c1ccccc1S2(=O)=O)N1CCN(c2ccccn2)CC1`, the max response is 0.32%.
Regarding `CC(=O)c1ccc(S(=O)(=O)N(C)CCCC(=O)N(C)Cc2ccccc2F)cc1`, the max response was 2.54%.
Consider `C/C(=N\NS(=O)(=O)c1cccc([N+](=O)[O-])c1)c1cc2ccccc2o1`, for which the max response was 1.29%.
The result for `C/C(N)=C(/C#N)C(=O)COC(=O)c1cc(-c2ccc(C)cc2)nc2ccccc12` reads 32.1% (active).
The result for `NC(=O)CCC(NS(=O)(=O)c1ccc(Cl)cc1)C(=O)NCc1ccccc1Cl` (stereo unspecified) reads -1.61%; that for `Cc1cc(C(=O)CSc2nc(N)cc(=O)[nH]2)c(C)n1CCc1ccc(Cl)cc1`, 4.99%; that for `Cc1cccc(NC(=O)c2sc3nc(N4CCOCC4)c4c(c3c2N)CCCC4)c1`, 14.3% (active).
For `Cc1nc2ccc(NC(=O)C(F)(F)F)cc2o1` the value was 1.37%; for `CCOc1ccc(C(=O)Nc2ccc(S(=O)(=O)Nc3cc(C)on3)cc2)cc1`, -5.61%; for `COc1ccc(N(CC(=O)NC(C)(C)C)C(=O)c2ccco2)cc1`, 1.33%.
`COc1ccc(C(=O)C2CCCN(S(=O)(=O)c3cccc(C)c3)C2)c(C)c1` (stereo unspecified): the max response is 1.12%.
For `C=CCSc1nsc(NC(=O)Nc2cccc(C(C)=O)c2)n1` the value was 15.7% (active); for `O=S(=O)(c1cccc(-c2cn3ccccc3n2)c1)N1CCCC1`, 13.9%; for `C=CCNc1nc(Nc2ccc(Cl)cc2)nc(OC)n1`, 35.6% (active).
The result for `CCCOc1ccc(NC(=O)C2OC3OC(C)(C)OC3C3OC(C)(C)OC23)cc1` (stereo unspecified) reads 10.8%; that for `O=C(NCCc1ccc(Cl)cc1Cl)c1cc([N+](=O)[O-])c[nH]c1=O`, -5.02%; that for `Brc1ccc(-c2nn[nH]n2)cc1`, 9.02%.
The result for `CC1CCCN(CCOCCOc2ccccc2-c2ccccc2)C1` (stereo unspecified) reads -1.97%.
Take `C[n+]1ccc(/C=C/c2c[nH]c3ccccc23)cc1`: the max response is 0.857%.
Turning to `NS(=O)(=O)c1ccc(CNC(=O)c2cnccn2)cc1`, the max response is -2.6%.
The result for `Cc1cc(S(=O)(=O)c2cc3ccc(O)c(C)c3oc2=O)ccc1F` reads -4.92%.
The result for `CCOC(=O)CN(C(=O)COc1nc(C)cc(C)c1C#N)c1ccc(Cl)cc1` reads 1.33%.
For `Clc1ccc(C[n+]2cc(-c3ccc(Cl)cc3)n3c2CCC3)cc1` the value was 1.82%; for `O=C(NCc1ccccc1)[C@H]1C[C@@H]1[C@H](NP(=O)(c1ccccc1)c1ccccc1)c1ccccc1`, 4.56%.
For the compound `Nc1nc(NCC(=O)O)nc(N2CCCCCC2)c1[N+](=O)[O-]`, the max response is -3.03%.
Consider `Cc1ccc2c(c1)N(C(=O)CCC(=O)NCc1cccnc1)CCO2`, for which the max response is -2.33%.
